Source: PubChem BioAssay (Tox21)
Several values for one entry are separate records, joined by “and”; a condition that tells them apart may be missing. Equal entries are not always repeated. Inconclusive results are not listed. Where a structure was tested more than once in an assay, its records may differ in their call. Activity calls are given as the source filed them. The call rests on the fitted dose curve; in most records, active means well fitted cell-killing curve with a large enough effect in the repeat runs; inconclusive means weak or mixed curves; inactive means no such curve, though single readings can be large or run the other way.

experiment: qHTS assay to identify small molecule antagonists of the peroxisome proliferator-activated receptor delta (PPARd) signaling pathway - cell viability counter screen (AID 743213); conditions: PPARd-bla HEK293H viability, CellTiter-Glo luminescence, 17 h; series mostly up to 62 µM; viability change, negative = cytotoxic: at the top concentration; further: nearly all actives have a fitted effect of over 50% in size
Source text: U.S. Tox21 Program National Center for Advancing Translational Sciences [NCATS] NIH Chemical Genomics Center [NCGC] U.S. Environmental Protection Agency [EPA] National Institutes of Environmental Health Sciences [NIEHS] National Toxicology Program [NTP] U.S. Food and Drug Administration [FDA] Tox21 Assay Overview: The peroxisome proliferator-activated receptors (PPARs) are lipid-activated transcription factors of the nuclear receptor superfamily with three distinct subtypes namely PPAR alpha, PPAR delta (PPARd) and PPAR gamma. All these subtypes heterodimerizes with Retinoid X receptor (RXR) and have different physiological functions. […] To identify the compounds that inhibit PPAR-delta signaling, GeneBLAzer PPAR delta UAS-bla HEK293H cell line (Invitrogen, Carlsbad, CA, USA) containing a beta-lactamase reporter gene under the control of an Upstream Activator Sequence (UAS) was used to screen the Tox21 compound library. The cytotoxicity of the Tox21 compound library against the PPARd-bla cell line was tested in parallel by measuring the cell viability using CellTiter-Glo assay (Promega, Madison, WI) in the same wells.
Tox21 Assay Protocol Summary: PPARd-bla cells were dispensed at 3000 cells/5uL/well in 1536-well black wall/clear bottom plates using a Multidrop Combi (Thermo Fisher Scientific, Waltham, MA) dispenser. After the assay plates were incubated at 37 C and 5% CO2 for 5 h, 23 nL of compounds dissolved in DMSO, positive controls or DMSO only was transferred to the assay plate by a Pintool station (Kalypsys, San Diego, CA), followed by addition of 1ul L165041 (300 nM, final concentration in the wells). The assay plates were incubated at 37 C for 17 h, and then 1 uL of LiveBLAzerTM B/G FRET substrate was added using a Bioraptr Flying Reagent Dispenser (FRD) workstation (Beckman Coulter, Indianapolis, IN, USA). The assay plates were incubated at room temperature for 2 h and fluorescence intensity was measured by an Envision plate reader (PerkinElmer, Shelton, CT). For cell viability readout that measures cytotoxicity, 3 ul/well of CellTiter-Glo reagent was added into the assay plates using a Bioraptr FRD. After 30 min incubation at room temperature, the luminescence intensity in the plates was measured using a ViewLux plate reader (PerkinElmer).
On the % scale 0 is the no-effect control and ±100 the full control effect; potency means the concentration at half of the fitted maximal effect.

Row | SMILES | viability change, negative = cytotoxic | Potency
1 | CCCCCCCC/C=C\CCCCCCCC(=O)OCCOC(=O)CCCCCCC/C=C\CCCCCCCC | 13.4% [at 80.4 µM] (inactive) | 
2 | Clc1ccc(C(Cn2ccnc2)OCc2ccsc2Cl)c(Cl)c1 (stereo not given) | -14.5% (inactive) | 
3 | CC1(C)C(=O)N(Br)C(=O)N1Br | 0.996% (inactive) | 
4 | COc1ccc2sc(C(=O)Nc3nnn[nH]3)c(OC(C)C)c2c1 | -15.8% (inactive) | 
5 | CCOC(=O)[C@@](C)(N)Cc1ccc(O)c(O)c1 | -12.4% (inactive) | 
6 | O=C1NC2CCCCN2C12CCN(CCCN1c3ccccc3CCc3ccc(Cl)cc31)CC2 (stereo not given) |  | 26.6 µM (active)
7 | C=C[C@](C)(O)CC[C@@H]1[C@@]2(C)CCCC(C)(C)[C@@H]2CC[C@@]1(C)O |  | 34.7 µM (active)
8 | CCCCCCCOC(=O)c1ccc(O)cc1 |  | inactive and 34.7 µM (active)
9 | Cc1ccc(-n2[nH]c(C)c(N=Nc3cccc(-c4cccc(C(=O)O)c4)c3O)c2=O)cc1C | -8.37% (inactive) | 
10 | CCCCCCCCCCCC(=O)N(CC)CC | -27% (inactive) | 
11 | CNCC[C@H](Oc1cccc2ccccc12)c1cccs1 |  | 5.31 µM (active)
12 | O=C1C=CC(=O)N1c1ccccc1 |  | 15.5 µM (active)
13 | CCCCC(CC)COC(=O)c1ccc(O)cc1 (stereo not given) |  | 34.5 µM (active) and 38.9 µM (active)
14 | O=C(O)Cc1ccc(OCCNC[C@H](O)c2ccccc2)cc1 | -16.8% (inactive) | 
15 | NC1(c2ccc(-c3nc4ccn5c(=O)[nH]nc5c4cc3-c3ccccc3)cc2)CCC1 |  | 15 µM (active)
16 | CC(C)(c1cc(Br)c(OCCO)c(Br)c1)c1cc(Br)c(OCCO)c(Br)c1 |  | 42.7 µM (active)
17 | Cc1cn[nH]c1 | 10.3% (inactive) | 
18 | C=C1C(C)(C)[C@@]2(Cl)C(Cl)[C@]1(Cl)C(Cl)(Cl)C2(Cl)Cl (stereo not given in full) | -32.2% (inactive) | 
19 | CCCCCCOc1cc(C)c(O)c(C)c1C | -15.6% [at 80.4 µM] (inactive) | 
20 | O=C(c1ccccc1)c1cc(Cl)ccc1O | 1.19% (inactive) | 

Row | SMILES | viability change, negative = cytotoxic | Potency
21 | O=Cc1ccc(F)cc1 | -17.9% (inactive) | 
22 | C=CC(=O)OCCC#N | 3.93% [at 80.4 µM] (inactive) | 
23 | c1ccc(Nc2cccc3ccccc23)cc1 |  | inactive
24 | CCCCCCCCCC(=O)N(C)C | 19.7% [at 80.4 µM] (inactive) | 
25 | CC(C(O)c1ccccc1)N(C)CCOC(c1ccccc1)c1ccccc1 (stereo not given) |  | 33.5 µM (active)
26 | Cc1cc2c(C(C)C)c(O)c(O)c(C=O)c2c(O)c1-c1c(C)cc2c(C(C)C)c(O)c(O)c(C=O)c2c1O |  | 11.9 µM (active)
27 | O=C1c2c(O)ccc(O)c2C(=O)c2c(NCCNCCO)ccc(NCCNCCO)c21 | -34.4% (inactive) | 
28 | CN1[C@@H]2CC[C@@H]1CC(OC(=O)C(CO)c1ccccc1)C2 (stereo not given in full) | -1.21% (inactive) | 
29 | c1cc2c3c(c1)ccc1cccc(c13)C2 | 0.139% [at 80.4 µM] (inactive) | 
30 | CCO[Si](CCCSSSSCCC[Si](OCC)(OCC)OCC)(OCC)OCC | -29.3% (inactive) | 
31 | CCOC(=O)N1CCC(=C2c3ccc(Cl)cc3CCc3cccnc32)CC1 |  | 43.6 µM (active)
32 | O=C1NCCN1CCN1CCC(c2cn(-c3ccc(F)cc3)c3ccc(Cl)cc23)CC1 |  | 23.7 µM (active)
33 | CC(C)(C)c1cc(/C=C2\SC(=N)NC2=O)cc(C(C)(C)C)c1O |  | 54.9 µM (active)
34 | C=C(c1ccc(C(=O)O)cc1)c1cc2c(cc1C)C(C)(C)CCC2(C)C |  | 21.9 µM (active) and 29.8 µM (active)
35 | COc1cc(C=C2CCC/C(=C\c3ccc(O)c(OC)c3)C2=O)ccc1O |  | 33.5 µM (active)
36 | Cc1ccc(N)cc1O | -25.8% (inactive) | 
37 | C[C@@H]1CC[C@H]2C(C)(C)[C@H]3C[C@@]12CC[C@@]3(C)O | -21.6% (inactive) | 
38 | [O]=[Zr] | 14.4% (inactive) | 
39 | O=S(=O)(O)CCCN1CCOCC1 | 10.7% (inactive) | 
40 | NC(=O)C(=O)N/N=C/c1ccc([N+](=O)[O-])o1 | -0.169% (inactive) | 
